Experimental data reported in PubChem BioAssay (NCI).
Where “and” joins values, the source holds several entries; their conditions need not be identical. Equal entries are not always repeated. The panel holds about 79,000 compounds, 15% with a hit somewhere; the sample as a whole holds those more often. Calls of active or inactive are those of the source. Rule as the data show it: active = growth inhibition above about 70%; inactive = the rest.

Columns and labels:
[1] = NCI Yeast Anticancer Drug Screen. Data for the rad50 strain (AID 155);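 also: 0% = growth of vehicle-only cultures of the same strain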; details: S. cerevisiae rad50 strain growth inhibition, stronger effect = higher value; at 50.0 µM unless noted
Outline: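 A DNA repair-deficient yeast mutant serves as the test organism; compound-induced growth inhibition is calculated against vehicle-treated cells.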

[2] = NCI Yeast Anticancer Drug Screen. Data for the mec2-1 strain (AID 157); details: S. cerevisiae mec2-1 strain, stronger effect = higher value; at 50.0 µM unless noted
Outline: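 Vehicle-treated cultures served as reference for growth inhibition of compound-exposed mec2-1 yeast.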

[3] = NCI Yeast Anticancer Drug Screen. Data for the sgs1 mgt1 strain (AID 161);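 also: 0% = growth of cultures given vehicle only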; details: S. cerevisiae sgs1 mgt1 strain, stronger effect = higher value; at 50.0 µM unless noted
Outline: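 Test agents were incubated with a DNA-repair-mutant yeast strain. Growth was then read and compared against vehicle-treated controls.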

[4] = NCI Yeast Anticancer Drug Screen. Data for the cln2 rad14 strain (AID 165);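 also: 0% = growth equal to vehicle treated cultures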; details: S. cerevisiae cln2 rad14 strain, stronger effect = higher value; at 50.0 µM unless noted
Outline: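 Each compound was tested on cln2 rad14 yeast. Inhibition of growth was calculated against vehicle-exposed controls.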

[5] = NCI Yeast Anticancer Drug Screen. Data for the bub3 strain (AID 167); details: S. cerevisiae bub3 mutant strain, stronger effect = higher value; at 50.0 µM unless noted
Outline: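 Inhibition values come from growth of compound-treated mutant yeast normalised to vehicle-treated controls.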

[6] = NCI Yeast Anticancer Drug Screen. Data for the mlh1 rad18 strain (AID 175); details: S. cerevisiae mlh1 rad18 strain growth inhibition, stronger effect = higher value; at 50.0 µM unless noted
Outline: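 Vehicle-treated cultures served as the reference for growth inhibition in a yeast strain carrying DNA damage repair alterations exposed to each compound.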

Measured: growth inhibition

NC(=S)N/N=C/c1ccc([N+](=O)[O-])s1
inactive: [1] 9.65% | [2] 1.1% | [3] 19.9% | [4] 25.1% | [5] 22% | [6] 32.5%

CC1(C)COC2(CCCCC2)OC1
inactive: [1] 12.8% | [2] 4.4% | [3] -10.6% | [4] -30.1% | [5] -1.7% | [6] 8.95%

OC(CN1CCCC2CCCCC21)c1cc2c(c3ccccc13)CCCC2 (stereo unspecified)
active: [1] 98.2% | [2] 96.7% | [3] 99.5% | [4] 93.7% | [5] 98.5% | [6] 99.5%

OC1(C#CC#CC2(O)CCCCC2)CCCCC1
inactive: [1] 12.9% | [2] 15.7% | [3] 0.2% | [4] 10.1% | [5] 3.4% | [6] 4.2%

CN(C)C(=S)S(=O)(=O)c1ccccc1
inactive: [1] 51.5% | [4] 25.2%
active: [2] 75.8% | [3] 81.2% | [5] 85.6% | [6] 91.2%

O=C(CNC(=O)C(Cc1ccccc1)N1C(=O)c2ccccc2C1=O)Nc1ccccc1 (stereo unspecified)
inactive: [1] 34.4% | [2] -1.55% | [3] 46.3% | [4] 5% | [5] 17.4% | [6] 6.55%

Cn1nnn(Cc2ccccc2)/c1=N/C(=S)Nc1ccccc1
inactive: [1] -11.6% | [2] -6.75% | [3] -4.05% | [4] -7.45% | [5] 3.1% | [6] -21.4%

Nc1cc(C(=O)O)[nH]c(=O)n1
inactive: [1] -23.7% | [2] -18.4% | [3] -20.2% | [4] -70.2% | [5] -18.9% | [6] -10.3%

O=C(CCl)Oc1ccc2ccccc2c1
inactive: [1] 27.1% | [2] -2.05% | [3] -8.05% | [4] 8.25% | [5] 13.1% | [6] 31.4%

COC(=O)c1[nH]c(=O)c2ccc([N+](=O)[O-])cc2c1O
inactive: [1] -15.7% | [2] 0.15% | [3] -14.9% | [4] 16.1% | [5] -6.05% | [6] -0.4%

Brc1ccc2c(ccc3c2nnc2ncnn23)c1
inactive: [1] 42.5% | [2] 22.4% | [3] 16.9% | [4] 10.7% | [5] -1.55% | [6] 42.2%

O=C(O)C(NCCCCCNC(C(=O)O)c1ccccc1)c1ccccc1 (stereo unspecified)
inactive: [1] 15.8% | [2] 21.2% | [3] 15.9% | [4] 24.9% | [5] 13.9% | [6] 24.6%

N#Cc1c(-c2ccccc2)c(-c2ccccc2)nn(CCO)c1=O
inactive: [1] 7.35% | [2] 10.8% | [3] 20.9% | [4] -21.8% | [5] 6.4% | [6] 46%

CCOC(=O)c1cnc2c(cnn2CC)c1NCC(C)C
active: [5] 85.9%
inactive: [1] -3.15% | [2] 21.8% | [3] 18.6% | [4] 3.15% | [6] 3.35%

CCCc1cc(Cl)ccc1OCC(=O)O
inactive: [1] 32.4% | [2] 18.9% | [3] 14.1% | [4] 11.6% | [5] 20.5% | [6] 10.3%

O=C(Nc1ccc(Nc2ccc3c(c2)C(=O)c2ccccc2C3=O)c2c1C(=O)c1ccccc1C2=O)c1ccccc1
inactive: [1] -35.7% | [2] -15.2% | [3] -15.3% | [4] -36.7% | [5] -15.2% | [6] -25.6%

CC1CC[N+](C)(CC(=O)c2ccc(-c3ccc(C(=O)C[N+]4(C)CCC(C)CC4)cc3)cc2)CC1 (stereo unspecified)
inactive: [1] -8.2% | [2] 1.4% | [3] -12.7% | [4] 22.9% | [5] -3.15% | [6] -10.2%

COC(=O)[C@@H]1O[C@H]1c1ccccn1
inactive: [1] 7.9% | [2] 1.1% | [3] -7.95% | [4] -5.75% | [5] 8.95% | [6] 0.1%

Nc1nc(Cl)cc(NCCO)n1
inactive: [1] -1.15% and -5.05% | [2] -36.6% and 7% | [3] -39.5% and 20.7% | [4] -7.85% and -0.25% | [5] -21.1% and 4.8% | [6] 1.8% and 43.4%

CC1=NCC23CC(=O)C4C(CCC5(C)CC(O)CCC45C)C2CCC13 (stereo unspecified)
inactive: [1] 0.85% | [2] -0.95% | [3] 7.6% | [4] -36.6% | [5] 20.4% | [6] 1.9%

CSc1nc(C)cc(=O)[nH]1
inactive: [1] -12.1% | [2] -2.95% | [3] -17.9% | [4] 20% | [5] 5.5% | [6] -13.3%

C=CCOCC(O)CNCC(O)COCC=C (stereo unspecified)
inactive: [1] -36.9% | [2] -33.7% | [3] -24.9% | [4] 14.3% | [5] -31.2% | [6] 5.2%

c1ccc(C(=NN=C(c2ccccc2)c2ccccc2)c2ccccc2)cc1
inactive: [1] 17.9% | [2] 23.9% | [3] 8.4% | [4] 30.5% | [5] 1.25% | [6] 6.25%

Cc1cc(C(=O)c2ccccc2)on1
inactive: [1] 4.05% | [2] -22.6% | [3] -11.9% | [4] -36.1% | [5] 7.7% | [6] 4.55%

Cc1c(Cl)cccc1NC(=O)COc1ccc(Cl)cc1
inactive: [1] 16.4% | [2] 9.4% | [3] 4.2% | [4] -3.7% | [5] 6.5% | [6] 4.05%

O=C(O)CCc1[nH]c(I)nc1I
inactive: [1] 17.1% | [2] 14.3% | [3] 5.3% | [4] -0.7% | [5] -7.45% | [6] 29.5%

Nc1nc(-c2ccc(Cl)cc2)cc(-c2cc(-c3ccc(Cl)cc3)nc(N)n2)n1
inactive: [1] 6.7% | [2] -12.9% | [3] -8.15% | [4] -16% | [5] -11.2% | [6] 25.4%

C#CCN(N=O)C(=O)NCCCCC(NC(=O)OCc1ccccc1)C(=O)OCc1ccccc1 (stereo unspecified)
inactive: [1] -6.65% | [2] -8.15% | [3] -26.6% | [4] -4.5% | [5] 10.3% | [6] -24.9%

Cn1nc(-c2ccccc2)c(C(=O)/C=C/c2ccccc2)c(N2CCCCC2)c1=O
inactive: [1] -27.9% | [2] -11.6% | [3] -11.5% | [4] 3% | [5] 27% | [6] -27.8%

COC(=O)CCC(=O)Nc1cc(C)ccc1C
inactive: [1] -6.3% | [2] -19.9% | [3] -7.6% | [4] 4.5% | [5] -2.25% | [6] -12.2%

CNC(=O)Nc1c(C)cccc1C
inactive: [1] 0.05% | [2] 6.1% | [3] -0.2% | [4] -26.2% | [5] 0.05% | [6] 4.05%

NC(Cc1cc(Br)c(Oc2ccc(O)cc2)c(Br)c1)C(=O)O (stereo unspecified)
inactive: [1] 19.8% | [2] 12.8% | [3] -9.1% | [4] -0.55% | [5] 2.55% | [6] 20.9%

CCOC(=O)C(=CNC(=S)N=Nc1c(O)[nH]c2ccccc12)C(=O)OCC
inactive: [1] -58.4% | [2] -69.2% | [3] -45% | [4] 2.85% | [5] -36.9% | [6] -25.8%

N#CC(C(=O)CCC(=O)C(C#N)c1ccccc1)c1ccccc1 (stereo unspecified)
inactive: [1] -26.4% | [2] -14.8% | [3] 1.2% | [4] 5.9% | [5] 6.45% | [6] -6.4%

COc1ccc(C(=O)c2ccc(Br)s2)cc1
inactive: [1] 5.9% | [2] -6.65% | [3] 12.8% | [4] -14.4% | [5] 13.8% | [6] 33%

O/N=C/c1ccc(O)cc1
inactive: [1] -63.2% | [2] -21.1% | [3] -14.4% | [4] -19.6% | [5] 2.55% | [6] -28.9%

N#Cc1cccc2c1Nc1ccccc1S2
inactive: [1] -9.75% | [2] -21.8% | [3] -10.7% | [4] 8.8% | [5] 5.9% | [6] -19.9%

CC(C)(C)c1ccc(C(C)(C)C)c(N2C(=O)c3ccc4c5ccc6c7c(ccc(c8ccc(c3c48)C2=O)c75)C(=O)N(c2cc(C(C)(C)C)ccc2C(C)(C)C)C6=O)c1
inactive: [1] -15.2% | [2] -7.9% | [3] -4.25% | [4] -6.2% | [5] -11.9% | [6] -6.8%

CCN(CC)CCNc1cc(OC)c(OC)cc1[N+](=O)[O-]
inactive: [1] -35% | [2] 14.4% | [3] 5.7% | [4] -7.45% | [5] -0.45% | [6] -15%

CC(=O)Nc1ccc2ccccc2c1[N+](=O)[O-]
inactive: [1] -11.1% | [2] -14.4% | [3] -17.4% | [4] -64.5% | [5] -35.8% | [6] 15.7%

COC(=O)C(Br)C(CCCN1C(=O)c2ccccc2C1=O)OC (stereo unspecified)
inactive: [1] 27.5% | [2] 7.55% | [3] 45.9% | [4] 8.5% | [5] 39.9% | [6] 19.1%
